Common to all, as to assay type: functional
Test [1] deals with Plasmodium falciparum. Kind of test: GSK_TCMDC: Inhibition of Plasmodium falciparum 3D7 in whole red blood cells, using parasite LDH activity as an index of growth. Test compounds present at 2uM.
Test [2] relates to Plasmodium falciparum. Kind of test: GSK_TCMDC: Inhibition of Plasmodium falciparum Dd2 in whole red blood cells, using parasite LDH activity as an index of growth. Test compounds present at 2uM.
A further test concerns HepG2. The experiment in a line: GSK_TCMDC: Percent inhibition of human HepG2 cell line. Test compounds present at 10uM.

Values joined by “and” are separate entries in the source; they are usually repeats but may differ in a detail not shown here. Identical values can stand only once.

With `CC[C@H]1CN2CC[C@H]1C[C@H]2[C@H](O)c1cc(-c2ccc(F)cc2C)nc2ccc(OC)cc12.Cl`, the Inhibition in the test with Plasmodium falciparum [1] was determined as 99%; in the test on Plasmodium falciparum [2] it was 100%; with HepG2, 0%.
As to `Cc1c2ccncc2c(C)c2c1[nH]c1ccccc12` [ELLIPTECINE], the Inhibition in the test with Plasmodium falciparum [1] worked out at 95%; in the test on Plasmodium falciparum [2] it was 97%; in the test on HepG2 it was 38%.
In the case of `Fc1ccc(N(c2nc(-c3cc(F)cc(C(F)(F)F)c3)cs2)C2CCNCC2)cc1.O=C(O)C(F)(F)F`, the Inhibition in the test on Plasmodium falciparum [1] came to 95%; with Plasmodium falciparum [2], 10%; in the test with HepG2, 35%.
As to `CC[C@H]1CN2CC[C@H]1C[C@H]2[C@H](O)c1cc(-c2ccccc2C)nc2ccc(OC)cc12.Cl`, the Inhibition turned out to be 100% in the test with Plasmodium falciparum [1], 98% in the test on Plasmodium falciparum [2] and 16% in the test on HepG2.
In the case of `CNCCN(C)C(=O)Oc1c(Br)c(C)nc(C)c1-c1ccc(Oc2ccc(OC(F)(F)F)cc2)cc1.Cl`, the Inhibition in the test on Plasmodium falciparum [1] is on record as 98%; in the test on Plasmodium falciparum [2], 98%; in the test on HepG2 it was 19%.
`CN(Cc1ccccc1)C1CCN(CCc2c[nH]c3ccc(F)cc23)CC1.O=C(O)C(F)(F)F`: the Inhibition in the test with Plasmodium falciparum [1] was 100%; with Plasmodium falciparum [2], 91%; with HepG2, 28%.
In the same order, the values of `CC(Cc1ccc([N+](=O)[O-])cc1)NCC(O)c1cccc(C(F)(F)F)c1` (stereo unspecified) are 98%, 92% and 0%.
On to `CC[C@H]1CN2CC[C@H]1C[C@H]2[C@H](O)c1cc(-c2cccc(C)c2)nc2ccc(OC)cc12.Cl`, for which the Inhibition in the test on Plasmodium falciparum [1] is 100%; in the test with Plasmodium falciparum [2], 100%; in the test on HepG2, 15%.
Take `Cc1cc(C)c(CC(C)NCC(O)c2cccc(C(F)(F)F)c2)c(C)c1.Cl` (stereo unspecified): the Inhibition in the test on Plasmodium falciparum [1] came out at 100%; with Plasmodium falciparum [2], 99%; in the test on HepG2, 0%.
As for `CC(C)CNCc1cccc(-c2cccc(CN(C(=O)NC3CCCCC3)C3CCN(Cc4ccccc4)CC3)c2)c1.O=C(O)C(F)(F)F`, the Inhibition in the test on Plasmodium falciparum [1] is recorded as 97%; in the test on Plasmodium falciparum [2], 87%; in the test with HepG2, 32%.
In the same order, the values of `CCCc1c(C(=O)NC2CCC(CN3CCC(c4c[nH]c5ccccc45)CC3)CC2)cnn1-c1ccccc1` (stereo unspecified) are 92%, 7% and 33%.
On the same counts, the results for `COC(=O)c1ccc(CC(C)NCC(O)c2cccc(C(F)(F)F)c2)cc1C` (stereo unspecified) are 93%, 74% and 6%.
For `Oc1ccccc1CN1CCC(CCOC(c2ccccc2)c2ccc(Cl)cc2)CC1` (stereo unspecified), the Inhibition with Plasmodium falciparum [1] stood at 97%; in the test with Plasmodium falciparum [2], 99%; in the test with HepG2, 19%.
In the same order, the values of `O=C(NC1CCC(CN2CCC(c3c[nH]c4ccccc34)CC2)CC1)c1cc2ccccc2o1` (stereo unspecified) are 94%, 14% and 34%.
On the same counts, the results for `CC[C@H]1CN2CC[C@H]1C[C@H]2C(O)c1cc(OC)nc2ccccc12` (stereo partly specified) are 100%, 98% and 0%.
On the same counts, the results for `CC[C@H]1CN2CC[C@H]1C[C@H]2[C@H](O)c1cc(-c2ccccc2F)nc2ccc(OC)cc12.Cl` are 99%, 98% and 13%.
As for `S=C(NCCc1ccc(Cl)cc1)NC1CCC(CN2CCC(c3c[nH]c4ccccc34)CC2)CC1` (stereo unspecified), the Inhibition is 100% with Plasmodium falciparum [1]; 84% and 34% with Plasmodium falciparum [2]; 42% and 37% in the test on HepG2.
As for `O=C(C=Cc1cccc(Cl)c1Cl)NC1CCC(CN2CCC(c3c[nH]c4ccccc34)CC2)CC1` (stereo unspecified), the Inhibition in the test on Plasmodium falciparum [1] is 83% and 100%; in the test on HepG2, 40% and 33%.
On to `O=C(CCc1ccc(Cl)cc1Cl)NC1CCC(CN2CCC(c3c[nH]c4ccccc34)CC2)CC1` (stereo unspecified), for which the Inhibition is 100% and 97% in the test with Plasmodium falciparum [1]; 44% and 33% in the test on HepG2.
Consider `CC(Cc1ccc(OCCCCOc2ccccc2)cc1)NCCCn1ccnc1` (stereo unspecified), for which the Inhibition in the test on Plasmodium falciparum [1], with Plasmodium falciparum [2] and in the test with HepG2 was 100% in each case.
`COc1ccc(C[C@@H](C)NC[C@H](O)c2cccc(Cl)c2)cc1F`: the values for the Inhibition in the test on Plasmodium falciparum [1], with Plasmodium falciparum [2] and in the test with HepG2 were 89%, 75% and 6%, respectively.
In the same order, the values of `O=C(Cc1c(-c2ccccc2)[nH]c2ccccc12)NC1CCC(CN2CCC(c3c[nH]c4ccccc34)CC2)CC1` (stereo unspecified) are 100%, 75% and 31%.
Take `CC1=C(C(=O)NC2CCC(CN3CCC(c4c[nH]c5ccccc45)CC3)CC2)Cc2ccccc21` (stereo unspecified): the Inhibition was 97% and 99% with Plasmodium falciparum [1]; 15% and 24% in the test with Plasmodium falciparum [2]; 41% and 37% in the test on HepG2.
Consider `O=C(/C=C/c1cccc(Cl)c1)NC1CCC(CN2CCC(c3c[nH]c4ccccc34)CC2)CC1` (stereo unspecified), for which the Inhibition in the test with Plasmodium falciparum [1] was 100%; with Plasmodium falciparum [2] it was 82% and 55%; in the test with HepG2, 35% and 42%.
Take `COC(=O)c1ccc(CC(C)NCC(O)c2cccc3ccccc23)cc1` (stereo unspecified): the figures for the Inhibition in the test on Plasmodium falciparum [1], with Plasmodium falciparum [2] and with HepG2 were 96%, 82% and 3%, respectively.
Regarding `CN1CCC(O)(c2ccc(Br)cc2)C(C(O)c2ccc(Br)cc2)C1.CS(=O)(=O)O` (stereo unspecified), the Inhibition in the test on Plasmodium falciparum [1] is listed as 98%; with Plasmodium falciparum [2] it was 99%; in the test with HepG2, 28%.
In the same order, the values of `COc1cccc(CC(C)NCC(O)c2cccc(Cl)c2)c1.Cl` (stereo unspecified) are 85%, 76% and 7%.
Turning to `C=CC12CCN(CC1)C(C(O)c1ccnc3ccc(OC)cc13)C2` (stereo unspecified), the Inhibition is recorded as 72% in the test with Plasmodium falciparum [2] and 0% in the test with HepG2.
`Cc1[nH]c2ccc(O)cc2c1C1CCN(CC2CCC(NC(=O)/C=C/c3ccc(Cl)c(Cl)c3)CC2)CC1` (stereo unspecified): the Inhibition in the test on Plasmodium falciparum [1] is recorded as 100%; in the test with Plasmodium falciparum [2], 95%; in the test on HepG2, 19%.
Consider `Cc1ccc(CC(C)NCC(O)c2cccc(C(F)(F)F)c2)cc1F.Cl` (stereo unspecified), for which the Inhibition in the test with Plasmodium falciparum [1] amounted to 97%; with Plasmodium falciparum [2] it was 91%; in the test on HepG2 it was 15%.
Regarding `CCCCCc1cc(O)c2c(c1)OC(C)(C)CC2C1=CCN(Cc2cccnc2)CC1.Cl.O` (stereo unspecified), the values for the Inhibition in the test on Plasmodium falciparum [1], with Plasmodium falciparum [2] and in the test with HepG2 were 97%, 97% and 15%, respectively.
For `Cc1[nH]c2ccccc2c1C1=CCN(CCCCC2(C)C(=O)Nc3cccc(F)c32)CC1` (stereo unspecified), the Inhibition with Plasmodium falciparum [1] is 95%; in the test on Plasmodium falciparum [2], 90%; in the test on HepG2, 9%.
In the same order, the values of `CN1CC=C(C=Cc2c[nH]c3ccccc23)CC1` are 86%, 64% and 14%.
In the same order, the values of `Br.CC(Cc1ccc(SC(C)(C)C)cc1)NCC(O)c1cccc(Cl)c1` (stereo unspecified) are 99%, 99% and 14%.
Turning to `O=C(Cc1cc(=O)oc2cc(O)ccc12)N1CCC(CN2CCC(c3c[nH]c4ccccc34)CC2)CC1`, the Inhibition in the test on Plasmodium falciparum [1] turned out to be 94%; in the test on Plasmodium falciparum [2] it was 0%; with HepG2 it was 1%.
On the same counts, the results for `COCC(=O)N(Cc1ccccc1-c1cccc(CNCCc2ccccc2)c1)C1CCN(Cc2ccccc2)CC1.O=C(O)C(F)(F)F` are 93%, 36% and 21%.
On the same counts, the results for `CC(Cc1ccc(C2=CCNCC2)cc1)NCC(O)c1cccc(C(F)(F)F)c1.Cl` (stereo unspecified) are 89%, 0% and 27%.
In the same order, the values of `CCCCc1ccc2[nH]cc(C3=CCN(C)CC3)c2c1Br` are 94%, 94% and 37%.
